For 23 sequences, sensor-assay potency score (higher = more potent) results are on record in the OligoGym collection.
Note: reference of the scale not given here.

One experiment has as its target CYP4A22. Nature of the experiment: pooled miR-30 sensor sort-seq; sequence = guide strand. Particulars: shRNA.
For TTAATGCACATGGTGGTGTAGG, the sensor-assay potency score (higher = more potent) was -1.01. Same read-out and setting: under TGTCTGACAAGATGCTCCCATT stands -1.67; under AACACAAGTCGTGCCATGGGGA, -0.895. The same measure, in the same setting: under TAGAGGATCCAGGAGATCCCAC stands -1.33; under TTGGGTTGTGGTGAAGGCCATA, -1; under TCAGTTGGATCACTTGGTCTGT, -0.279. On the same count and under the same terms, under TTCATGGCAAATTGTTTCCCGA stands -0.959.

As to AAACATGAACGTGTCCACCTCA, the sensor-assay potency score (higher = more potent) is -0.12. Still for that read-out and setting: next, TCCTTGTCTGACAAGATGCTCC: -1.35. In the case of TTGGGAATGTCTTCACCCGTTC, the sensor-assay potency score (higher = more potent) was -0.893. The same measure, in the same setting: next, TTGATCTTCTCCAGCTCCCCCT: -0.672; TGAGCTCTCTTCCAATGCCTGG: -1.4.

A further experiment concerns the target CYP4V2. The description is as above. Particulars: shRNA.
On to TTCAACTTGATCCAGATGCCAT, for which the sensor-assay potency score (higher = more potent) is -0.613. The sequence TTAGAACTCTGTAACCTGCCAC displayed a sensor-assay potency score (higher = more potent) of 0.681.

Turning to ATATCTTCATGACTTAGCCTGT, the sensor-assay potency score (higher = more potent) was -0.479.

On to TTTTGACCTATACAGTTCCTGG, for which the sensor-assay potency score (higher = more potent) was -1.19. As to TAACACATTCCAGATACCGAAG, the sensor-assay potency score (higher = more potent) is -1.38. On the same count and under the same terms, under TTCTAGACCAAGCTCTTCTCTT stands -0.575; under TCATTCTATAAACTGCACGGAC, -0.644; under TTCTGGTTGGATTCTATCCAAA, -1.62. Still for that read-out and setting: next, TTCTTCTCGAATATCTTCATGA: -0.54; TCAACTGTCCTTCTAGACCAAG: -1.36; TTCTTCAGGTCTTCTACTGTAG: -0.329.
